Shown are actives, neighbours in structure and some others; about 1.2% of the full set was active somewhere.
MEP2-GFP yeast – yeast TOR pathway MEP2-GFP modulation. S. cerevisiae MEP2-GFP strain, flow cytometry GFP, 3 h; 100% = DMSO control level. GFP response vs DMSO, % at 10 µM. 330,000 tested, 0.51% active;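 active = GFP response versus DMSO above a set limit, roughly screen mean plus 3 SD, cut at about 180% in these data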;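 note: median GFP fluorescence of the barcode-gated MEP2-GFP cells per well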
AGP1-GFP MLPCN – modulators of TOR pathway AGP1-GFP in S. cerevisiae | AID 2066 | GFP response vs DMSO, % at 10 µM | 320,000 tested, 0.02% active | S. cerevisiae AGP1-GFP multiplex flow cytometry, 3 h; GFP as percent of DMSO wells;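 active = GFP response relative to DMSO above a set limit, near screen average plus 3 SD, cut at about 150% in these data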;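 note: median GFP channel fluorescence of the gated AGP1 strain per well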
CIT2 TOR yeast – alters CIT2-GFP fluorescence in TOR pathway yeast screen. GFP response vs DMSO, % at 10 µM. 320,000 tested, 0.065% active. S. cerevisiae CIT2-GFP strain, flow cytometry, 3 h; 100 means same as DMSO wells;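 active = GFP response relative to DMSO above a set limit, near the screen mean plus 3 SD, cut at about 150% in these data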;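 note: ratio of well median GFP fluorescence to mean of DMSO wells on the plate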
LAP4 TOR yeast – alters LAP4-GFP fluorescence in TOR pathway yeast screen. S. cerevisiae LAP4-GFP multiplex, flow cytometry GFP, 3 h; median GFP as percent of DMSO wells. GFP response vs DMSO, % at 10 µM. 320,000 tested, 0.34% active. AID 2023;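 active = GFP response vs DMSO above a set limit, about the screen mean plus 3 SD, cut at about 150% in these data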
DSG3 Ab inh – inhibitors of pemphigus antibody binding to human desmoglein-3; 310,000 tested, 0.48% active; AID 588358; P32926; DSG3-coupled beads, scFv-anti-DSG3-GFP binding, flow cytometry; hits give low values; binding (percent of control), % at 10 µM;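 active = binding more than 3 SD below its plate's average and above zero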;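 note: hits lower antibody fragment binding to DSG3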
Target sequence (P32926 whole entry, looked up, the tested form may be a part): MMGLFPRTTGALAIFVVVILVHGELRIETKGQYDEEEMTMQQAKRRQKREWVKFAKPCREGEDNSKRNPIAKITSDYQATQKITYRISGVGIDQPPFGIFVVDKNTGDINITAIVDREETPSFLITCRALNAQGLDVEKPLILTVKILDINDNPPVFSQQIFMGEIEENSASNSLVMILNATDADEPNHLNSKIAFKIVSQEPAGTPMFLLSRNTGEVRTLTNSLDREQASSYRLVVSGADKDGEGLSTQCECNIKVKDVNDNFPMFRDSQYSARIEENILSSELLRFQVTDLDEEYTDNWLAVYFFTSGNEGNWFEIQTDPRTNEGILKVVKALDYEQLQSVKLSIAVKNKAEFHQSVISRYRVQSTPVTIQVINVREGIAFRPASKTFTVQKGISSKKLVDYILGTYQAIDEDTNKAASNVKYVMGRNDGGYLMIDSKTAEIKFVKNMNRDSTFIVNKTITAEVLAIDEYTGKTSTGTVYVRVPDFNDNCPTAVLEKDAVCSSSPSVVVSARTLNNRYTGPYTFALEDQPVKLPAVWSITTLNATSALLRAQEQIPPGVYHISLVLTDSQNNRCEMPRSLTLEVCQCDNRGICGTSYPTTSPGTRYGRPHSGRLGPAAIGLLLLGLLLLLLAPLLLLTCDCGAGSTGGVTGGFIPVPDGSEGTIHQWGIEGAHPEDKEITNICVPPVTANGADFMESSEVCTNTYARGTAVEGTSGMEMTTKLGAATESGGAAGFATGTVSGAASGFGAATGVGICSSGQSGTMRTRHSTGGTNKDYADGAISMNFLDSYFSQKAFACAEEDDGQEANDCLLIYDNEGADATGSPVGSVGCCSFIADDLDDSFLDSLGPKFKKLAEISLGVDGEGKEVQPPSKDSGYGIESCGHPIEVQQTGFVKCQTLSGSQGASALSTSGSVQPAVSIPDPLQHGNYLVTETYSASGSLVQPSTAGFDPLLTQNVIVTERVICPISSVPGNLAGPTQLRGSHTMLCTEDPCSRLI
RPL19A-GFP yeast – modulators of TOR pathway RPL19A-GFP in S. cerevisiae | S. cerevisiae RPL19A-GFP strain, flow cytometry, 3 h; hits give low values | percent response vs DMSO, % at 10 µM | 330,000 tested, 0.3% active;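 active = percent response vs DMSO below 50%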;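 note: median channel GFP fluorescence of the barcoded RPL19A-GFP strain; ratio of sample median GFP to plate DMSO average so 100% = DMSO; lower means less RPL19A-GFP as with rapamycin TOR inhibition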
LAP4 cherry2 – second confirmation of modulators of TOR reporter LAP4-GFP in yeast; AID 2621; 590 tested, 20% active; GFP response vs DMSO, % at 10 µM; S. cerevisiae LAP4-GFP strain, flow cytometry GFP, 3 h; shares compounds with LAP4 TOR yeast;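 active = GFP signal as percent of the solvent control above about 150%, meaning raised reporter expression, limit read from the data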;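 note: ratio of well median GFP fluorescence to plate DMSO mean so 100% = DMSO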
MEP2 cherry2 – yeast MEP2-GFP modulation, second cherry pick; shares compounds with LAP4 TOR yeast; S. cerevisiae MEP2-GFP strain, flow cytometry GFP, 3 h; GFP response vs DMSO, % at 10 µM; 590 tested, 10% active;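 active = GFP signal above 150% of the solvent control wells, that is a rise of more than half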;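 note: median channel GFP fluorescence of all gated yeast cells per well; ratio of median GFP to plate DMSO average so 100% = DMSO level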
RPL19A-GFP pick2 – second confirmation of modulators of TOR reporter RPL19A-GFP in yeast; shares compounds with LAP4 TOR yeast; S. cerevisiae RPL19A-GFP strain, flow cytometry GFP, 3 h; hits give low values; 100% means same as DMSO wells; GFP response vs DMSO, % at 10 µM; 590 tested, 3% active; AID 2623;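 active = under 65% GFP response relative to DMSO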;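 note: median GFP channel fluorescence per well over the all cells gate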
CIT2 GFP CP2 – yeast CIT2-GFP TOR reporter modulation, second cherry pick | shares compounds with LAP4 TOR yeast | S. cerevisiae CIT2-GFP strain, flow cytometry GFP, 3 h; DMSO control wells read 100% | GFP response vs DMSO, % at 10 µM | 590 tested, 8% active | AID 2624;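 active = GFP response vs DMSO above about 150%, limit read from the data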;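 note: median green fluorescence per well over all gated yeast cells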
AGP1 GFP CP2 – second confirmation of modulators of TOR reporter AGP1-GFP in yeast; shares compounds with LAP4 TOR yeast; S. cerevisiae AGP1-GFP strain, flow cytometry GFP, 3 h; percent response vs DMSO, % at 10 µM; 590 tested, under 10 active;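 active = over 150 percent of DMSO response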;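 note: median GFP channel fluorescence over all cells without mother daughter split; sample median GFP divided by mean DMSO control so 100% equals DMSO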
Yeast autofluor – compound is autofluorescent in yeast s288c cells. AID 2757. 610 tested, under 10 active. S. cerevisiae s288c, 520 nm autofluorescence, flow cytometry, 3 h; hits give high values; zero means same as solvent-only cells. fluorescence change (kMESF span) at 33 µM. shares compounds with LAP4 TOR yeast;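 active = fluorescence span over the dose series, or activity score, above about 33, limit read from the data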
s288c autofl DR – counter-screen for autofluorescence of TOR hits in yeast s288c; 110 tested, under 10 active; shares compounds with LAP4 TOR yeast; fluorescence change (span) at 33 µM; S. cerevisiae s288c parental, compound autofluorescence, flow cytometry, 3 h;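 active = fluorescence change span, or the activity score built from it, above 25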
TORC1 bypass – compounds blocking wildtype yeast growth but not TORC1 bypass cells; 120 tested, under 10 active; growth rating (0-3) at 30 µM; S. cerevisiae BY4741 spot growth rating, 48-72 h; hits give low values; shares compounds with LAP4 TOR yeast;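 active = growth rating at most 1 for wild type yeast while the TORC1 bypass strain still grows fully, rated 3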
* hit, by the source's call; ? = inconclusive; nt = no result given; [ ] = dose if it differs, or a comment.

SMILES | MEP2-GFP yeast | AGP1-GFP MLPCN | CIT2 TOR yeast | LAP4 TOR yeast | DSG3 Ab inh | RPL19A-GFP yeast | Yeast autofluor | others
Cc1ccc(CN2C(=O)[C@@H]3Cc4c([nH]c5ccccc45)C(C)(C)N3C2=O)cc1 | 93 | 85 | 90 | 137 | 100 | 100 | nt
CC(Oc1ccc(Cl)cc1)C(=O)NNC(=S)NC(=O)c1ccco1 (configuration not stated) | 101 | 102 | 112 | 242* | 105 | 88 | 0.91 | s288c autofl DR=0.52;TORC1 bypass=3
COc1cccc(N=Nc2ccc(O)c3ncccc23)c1 | 103 | 89 | 104 | 180* | 95 | 103 | 0.2
Cc1nn(Cc2ccc([N+](=O)[O-])cc2)c(=O)n1-c1ccc(Cl)cc1 | 115 | 107 | 99 | 110 | 111 | 112 | nt
CS(=O)(=O)c1nc(-c2cccs2)cc(C(F)(F)F)n1 | 162 | 124 | 84 | 186* | nt | 88 | 0.61
Cc1cccc(CCN2C(N(C)C)=NC[C@@H]2C)c1 | 99 | 103 | 103 | 96 | 101 | 96 | nt
CCc1ccc(C(=O)/C=C/c2ccc([N+](=O)[O-])o2)cc1 | 185* | 78 | 155* | 215* | 93 | 99 | 4.2
CC(C(=O)Nc1ccc(F)cc1Cl)N(C)CCOc1ccccc1 (configuration not stated) | 103 | 100 | 107 | 97 | 100 | 105 | nt
O=C(OCn1ncc(Br)c(Br)c1=O)c1c(F)cccc1F | 85 | 93 | 81 | 227* | nt | 87 | 0.31 | s288c autofl DR=0.15;TORC1 bypass=3
CCc1ccc(OCC(=O)NNC(=S)NC(=O)C2CC2)c(Br)c1 | 116 | 94 | 88 | 166* | nt | 106 | 0.71 | s288c autofl DR=0.73;TORC1 bypass=3
O=C(CC(=O)c1ccccc1)Nc1ccccc1 | 95 | 89 | 82 | 92 | 106 | 89 | nt | LAP4 cherry2=106;MEP2 cherry2=102;RPL19A-GFP pick2=101;CIT2 GFP CP2=101;AGP1 GFP CP2=98
CC(=O)Nc1ccc(-n2nnnc2SCC(=O)NC2CCCC2)cc1 | 98 | 100 | 107 | 88 | 107 | 102 | nt
O=C(NC(Cc1ccccc1)C(=O)O)/C(=C/c1ccccc1)NC(=O)c1ccco1 (configuration not stated) | 220*[may fluoresce violet] | ? | ? | 66 | 110 | 22*[may fluoresce violet] | nt
CCOc1ccc(-c2nc(CS(=O)(=O)CC(=O)NCc3ccc(F)cc3)c(C)o2)cc1 | 177* | 138 | 138 | 181* | 97 | 86 | nt | LAP4 cherry2=102;MEP2 cherry2=101;RPL19A-GFP pick2=97;CIT2 GFP CP2=102;AGP1 GFP CP2=101

Source: PubChem BioAssay
